High-throughput results (PubChem BioAssay)
Shown are actives, neighbours in structure and some others; about 2.4% of the full set was active somewhere.
TDP1 block: blocks human tyrosyl-DNA phosphodiesterase 1. AID 485290. actives 0.28% (n = 350,000). Q9NUW8. Potency, µM (doses to about 130 µM), hits mostly inhibitors. recombinant TDP1, AlphaScreen DNA substrate cleavage; also: nearly all actives have a fitted effect of over 40% in size
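Steps: enzyme plus compound, 15 min RT; add biotin/phosphotyrosine-FITC oligonucleotide (15 nM final), react 5 min; add donor/acceptor beads (10 ug/ml final), 10 min; read AlphaScreen. Tdp1 at 1 nM final.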
POLB inh: blocks human DNA polymerase beta activity; Pol beta primer extension/strand displacement, fluorescence kinetic; P06746; Potency, µM (titrated, usually from 114 µM), most hits filed as inhibitors; actives 1.3% (n = 340,000); AID 485314
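Homogeneous kinetic assay of primer extension and strand displacement by 10 nM Pol beta, preincubated 15 min at room temperature with compound before 50 nM substrate (final) was added. Read at 0 and 10 min; four-parameter Hill fit.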
POLK inh: blocks human DNA polymerase kappa activity; Q9UBT6; purified Pol kappa, fluorescent DNA synthesis assay, 10 min; Potency, µM (doses to about 107 µM), most hits filed as inhibitors; actives 0.53% (n = 400,000)
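10 nM Pol kappa preincubated 15 min at room temperature with compounds, then reaction started with substrate at 50 nM final. Fluorescence read kinetically at 0 and 10 min; buffer-only wells served as negative control.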
Pol iota inh: inhibitors of human DNA polymerase iota; Q9UNA4; Pol iota fluorescent replication assay, 10 min; Potency, µM (highest dose often 115 µM), usual class: inhibitors; actives 1% (n = 390,000)
Target sequence (Q9UNA4 whole entry, looked up): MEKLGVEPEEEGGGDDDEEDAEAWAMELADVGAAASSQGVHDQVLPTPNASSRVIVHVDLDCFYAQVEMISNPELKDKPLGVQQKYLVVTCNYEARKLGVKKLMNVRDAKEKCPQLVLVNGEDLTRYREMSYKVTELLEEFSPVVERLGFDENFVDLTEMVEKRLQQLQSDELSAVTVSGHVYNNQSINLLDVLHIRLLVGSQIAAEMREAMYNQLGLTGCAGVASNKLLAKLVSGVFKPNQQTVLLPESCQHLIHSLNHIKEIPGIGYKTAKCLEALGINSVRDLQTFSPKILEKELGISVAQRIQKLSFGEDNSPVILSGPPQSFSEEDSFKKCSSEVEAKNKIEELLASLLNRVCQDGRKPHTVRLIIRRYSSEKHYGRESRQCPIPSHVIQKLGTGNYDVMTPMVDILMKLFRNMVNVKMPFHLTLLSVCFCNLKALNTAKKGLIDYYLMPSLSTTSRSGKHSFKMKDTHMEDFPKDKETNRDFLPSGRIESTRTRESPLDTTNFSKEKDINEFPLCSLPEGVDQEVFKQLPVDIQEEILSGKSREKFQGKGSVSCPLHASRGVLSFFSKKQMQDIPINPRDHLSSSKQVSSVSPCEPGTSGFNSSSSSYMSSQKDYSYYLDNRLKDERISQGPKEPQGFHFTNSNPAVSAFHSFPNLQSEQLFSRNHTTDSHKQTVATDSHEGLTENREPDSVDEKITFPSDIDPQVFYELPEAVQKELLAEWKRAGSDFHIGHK
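Fluorescent replication assay read twice, at 0 min and 10 min after adding 50 nM (final) substrate. Enzyme (10 nM) and compounds were first incubated 15 min at room temperature; enzyme-free buffer wells were negative controls.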
POLH inh: blocks human DNA polymerase eta activity. recombinant Pol eta, fluorescent DNA replication assay. actives 1.2% (n = 390,000). Potency, µM (titrated, usually from 114 µM), actives largely listed as inhibitors. Q9Y253
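Pol eta at 10 nM preincubated with compounds 15 min at room temperature; reaction started with fluorescent substrate (50 nM final) and read kinetically at 0 and 10 min.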
FEN1 inh: human FEN1 inhibition; actives 0.35% (n = 390,000); P39748; Recombinant FEN1 flap cleavage, fluorescence, 15 min; AID 588795; Potency, µM (titrated, usually from 114 µM), most hits filed as inhibitors; also: nearly all actives have a fitted effect of over 65% in size
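Steps: FEN1 (10 nM) dispensed; compound added by pin tool; 15 min at room temperature; substrate added to 50 nM final; reads at 0 min and 15 min; data normalized and fitted (four-parameter Hill).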
Large screens that a line does not name were inactive. Calls follow the shape of the dose curve; as a rule, active = well fitted curve in the direction sought with a large enough effect; inconclusive = small, poorly fitted or top-dose-only effect, or another doubt; inactive = no such curve, though single readings can be large; an effect the other way counts as inactive or inconclusive.

Cc1cc(C)c2c(c1)C1C=CCC1C(C(=O)O)N2 (configuration not stated)	POLK inh 28µM, Pol iota inh inconclusive, FEN1 inh 22µM (no result: POLB inh, POLH inh)
CC(C)CNC1=CC(=O)CC(c2ccco2)C1 (configuration not stated)	POLB inh 28.2µM, POLK inh inconclusive, Pol iota inh 28.2µM, POLH inh inconclusive (no result: TDP1 block)
O=C(c1csnn1)N1CCC2(CC1)CN(c1cccc(-c3ccccc3)c1)C2	none (no result: TDP1 block, POLB inh, Pol iota inh, POLH inh, FEN1 inh)
O=C(Nc1ccc(-c2nc3ccccc3[nH]2)cc1)c1ccccc1NS(=O)(=O)c1ccc(F)cc1	Pol iota inh inconclusive, POLH inh 28µM, FEN1 inh inconclusive
Cn1cc(NC(=O)c2cc(NC(=O)c3cc(NC=O)cn3C)cn2C)cc1C(=O)NCCC(=N)N	POLB inh 14µM, POLK inh 0.79µM (no result: Pol iota inh, POLH inh, FEN1 inh)
COc1cc(OC)c(NC(=O)c2cnn(-c3ccccc3)c2-n2cccc2)cc1Cl	POLB inh 50µM, Pol iota inh inconclusive
CCOc1ccc2nc(N3C(=O)/C(=C/c4ccccc4)NC3=S)sc2c1	POLH inh inconclusive, FEN1 inh inconclusive
O=C(Cn1cc(C(=O)c2ccco2)c2ccccc21)Nc1ccccc1	POLB inh inconclusive
O=C1/C(=C\c2ccncc2)SC(=S)N1C1CCCCC1	POLB inh 79µM
Cc1cccc(C)c1NC(=O)Cn1cc(C(=O)c2ccco2)c2ccccc21	POLB inh 50µM, Pol iota inh 79µM, POLH inh inconclusive
O=C(CSc1nnc(-c2ccc(S(=O)(=O)N3CCCC3)cc2)o1)NCc1ccco1	POLB inh 25µM, POLK inh inconclusive, Pol iota inh 89µM, POLH inh inconclusive
CC1=NNC(=O)/C1=C\c1cn(-c2ccccc2)nc1-c1cccs1	Pol iota inh inconclusive
COc1cc(/C=C(\C#N)c2nc3ccccc3[nH]2)ccc1OCc1cccc(C(F)(F)F)c1	POLB inh 3.55µM, Pol iota inh inconclusive (no result: POLH inh)
COc1ccc(C2c3c(N)nc(CCCc4ccccc4)nc3Oc3ccc4ccccc4c32)cc1OC (configuration not stated)	none (no result: POLB inh, POLK inh, Pol iota inh, POLH inh, FEN1 inh)
O=C(O)CN1C(=O)/C(=C\c2cccc(OCc3ccc(F)cc3)c2)SC1=S	POLB inh inconclusive, Pol iota inh inconclusive, POLH inh inconclusive (no result: TDP1 block)
O=c1c2ccccc2nc(/C=C/c2cccnc2)n1CCc1ccccc1	Pol iota inh 7.9µM, POLH inh inconclusive (no result: TDP1 block)
NC(=NCc1ccc2c(c1)OCO2)NC(=O)c1ccccc1	POLH inh 79.4µM
CC1CCC(NC(=O)c2ccc3c(c2)N(Cc2cccc(F)c2)C(=O)c2ccccc2S3)CC1 (configuration not stated)	Pol iota inh 89.1µM, POLH inh inconclusive
O=C(CC1CCCCC1)N1CCCC(c2nc(-c3ccc(S(=O)(=O)N4CCCC4)cc3)no2)C1 (configuration not stated)	POLB inh 35.5µM, Pol iota inh inconclusive, POLH inh inconclusive
O=C(Nc1ccc(Cl)cc1)N1CCC(CN2CCCCCC2)CC1	none
O=C(Nc1ccc(Br)cc1F)c1cnn2c1NC(=C1CC1)C=C2C(F)F	POLK inh 31.6µM, Pol iota inh inconclusive (no result: TDP1 block, POLB inh, POLH inh)
O=C(O)C1CCCC1	POLK inh 28µM, Pol iota inh inconclusive, FEN1 inh inconclusive (no result: TDP1 block, POLB inh, POLH inh)
O=C(CN1C(=O)S/C(=C\c2ccc(C(=O)O)cc2)C1=O)Nc1ccccc1	none (no result: TDP1 block)
Cc1cc(SCC(=O)NC(=O)NCc2ccco2)nc2ccccc12	Pol iota inh inconclusive
COCCCn1cnc2c(c1=O)c1nc3ccccc3nc1n2-c1ccc(C)cc1	POLB inh 35.5µM
O=C(O)C1Nc2c(C(F)(F)F)ccc(Cl)c2C2C=CCC12 (configuration not stated)	POLB inh 45µM, Pol iota inh inconclusive, POLH inh inconclusive (no result: TDP1 block)
O=C(c1csnn1)N1CCC2(CCCN(c3ccccc3)C2)CC1	none (no result: TDP1 block, POLB inh, Pol iota inh, POLH inh, FEN1 inh)
COc1ccccc1CCC(=O)OCC(=O)N1c2ccccc2NC(=O)C1(C)C	Pol iota inh 79.4µM (no result: TDP1 block, POLB inh)
COC(=O)CCC/C=C1/SCC(NC(=O)c2ccccc2)C1=O (configuration not stated)	Pol iota inh 45µM, POLH inh inconclusive
N#C/C(=C(/O)COC(=O)CCc1ccc(S(=O)(=O)N2CCOCC2)cc1)c1nc2ccccc2[nH]1	POLB inh 35.5µM, POLH inh 14.1µM
COc1cc(/C=C2\CCCc3c2nc2ccccc2c3C(=O)O)cc(Br)c1O	Pol iota inh inconclusive
CCCn1c(C)nc2c(NC(C)CN(C)C)nc(C)nc21 (configuration not stated)	none (no result: POLB inh, POLK inh, Pol iota inh, POLH inh, FEN1 inh)
COC(=O)c1oc2ccccc2c1N	Pol iota inh inconclusive
O=c1[nH]c(/C=C/c2ccccc2Cl)c([N+](=O)[O-])c(=O)[nH]1	Pol iota inh inconclusive, POLH inh 28.2µM
Cc1ccc(C(=O)Nc2ccc(C(=O)OCc3cc(=O)n4ccsc4n3)cc2)cc1	TDP1 block 22µM, POLB inh inconclusive, Pol iota inh inconclusive
COc1ccc(-c2ccccc2C2NC(C(=O)O)CCC2C)cc1 (configuration not stated)	none (no result: POLB inh, POLK inh, Pol iota inh, POLH inh, FEN1 inh)
Cc1c(NC(=O)C(C)OC(=O)c2cccnc2Cl)c(=O)n(-c2ccccc2)n1C (configuration not stated)	Pol iota inh 79µM (no result: POLB inh)
CCOc1ccc(NC(=O)CN(C)C(=O)Cc2c(C)nc3ccccc3c2C)cc1OCC	POLB inh 22µM, POLH inh inconclusive
COc1cccc(N=c2oc3ccccc3cc2-c2nc3ccccc3[nH]2)c1	Pol iota inh inconclusive
COC(=O)C1=C(C(=O)OC)[C@@H]2N(C)c3ccccc3[C@@]23C[C@@H](C(=O)OC)N(S(=O)(=O)c2ccc(C(F)(F)F)cc2)C3=N1	none (no result: POLB inh, POLK inh, Pol iota inh, POLH inh, FEN1 inh)
Cc1coc2c(C)c3oc(=O)c(CCC(=O)NCCc4ccccc4)c(C)c3cc12	none
